PREPL inhibitor – human PREPL enzyme inhibition; recombinant PREPL, fluorescence polarization activity-based probe; inhibition, % at 5.96 µM; hit rate 0.68% among 320,000; AID 2751; in the data active = inhibition above about 43%
UBC13 inh – human UBC13 polyubiquitination inhibition | P61088 | UBC13 polyubiquitin chain formation, TR-FRET | inhibition, % at 20 µM | hit rate 0.47% among 330,000 | AID 485273; in the data active = inhibition above about 45%, passing the limit was not always enough
MEKK2 mut-MEK5 – signal of MEK5 binding to mutant human MEKK2 PB1 domain. bead flow cytometry, Alexa488-MEK5 binding to MEKK2 mutant. percent response, % at 10 µM. hit rate 0.35% among 290,000. AID 1530; in the data active = percent response above about 24%, passing the limit was not always enough
ATG4B inhibitor – blocks human ATG4B protease cleavage of LC3 substrate | Q9Y4P1 | ATG4B cleavage of LC3-PLA2, NBD-HPC fluorescence, 1 h | inhibition, % at 8.33 µM | hit rate 0.51% among 340,000 | AID 504462; in the data active = inhibition above about 40%
MEKK2wt PB1 HTS – raises or lowers MEK5 binding to wildtype human MEKK2 PB1 domain; Q9Y2U5; hit rate 1.1% among 290,000; binding response (% of control), % at 10 µM; AID 1531; bead flow cytometry, Alexa488-MEK5 binding to MEKK2 WT; actives lie on both sides; in the data active = binding response below about 67% or above about 130%
MEKK3 PB1 HTS – raises or lowers MEK5 binding to the human MEKK3 PB1 domain; Q99759; bead-based flow cytometry, Alexa488-MEK5 binding to MEKK3; actives lie on both sides; 0 = blocked by unlabeled MEK5, 100 = vehicle; binding response (% of control), % at 10 µM; hit rate 1.4% among 290,000;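 active = binding response more than 3 SD above or below the average of its plate-row segment, actives on both sides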;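 note: Alexa488 bead fluorescence after subtracting the streptavidin-only scavenger bead signal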
Target sequence (Q99759 whole entry, looked up, the tested form may be a part): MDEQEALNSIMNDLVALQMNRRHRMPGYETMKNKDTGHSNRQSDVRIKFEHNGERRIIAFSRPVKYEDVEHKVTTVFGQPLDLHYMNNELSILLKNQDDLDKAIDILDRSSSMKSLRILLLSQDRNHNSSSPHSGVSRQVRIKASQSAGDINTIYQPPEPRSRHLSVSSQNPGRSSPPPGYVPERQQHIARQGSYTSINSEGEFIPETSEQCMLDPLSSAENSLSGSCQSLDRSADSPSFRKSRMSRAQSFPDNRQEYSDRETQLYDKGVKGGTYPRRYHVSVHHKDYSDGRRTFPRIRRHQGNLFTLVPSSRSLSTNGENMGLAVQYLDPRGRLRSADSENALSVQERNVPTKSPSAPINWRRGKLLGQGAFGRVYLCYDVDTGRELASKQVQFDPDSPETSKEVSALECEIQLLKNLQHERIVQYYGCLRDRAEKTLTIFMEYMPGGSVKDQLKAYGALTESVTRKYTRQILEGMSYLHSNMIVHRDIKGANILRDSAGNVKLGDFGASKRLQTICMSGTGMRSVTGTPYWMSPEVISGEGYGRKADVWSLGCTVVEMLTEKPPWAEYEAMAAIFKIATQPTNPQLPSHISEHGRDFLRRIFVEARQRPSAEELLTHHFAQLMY
MEKK2wt confirm – raises or lowers MEK5 binding to wildtype human MEKK2, retest | bead flow cytometry, Alexa488-MEK5 binding to MEKK2 WT; actives lie on both sides | shares compounds with MEKK3 PB1 HTS | hit rate 2.4% among 5,900 | binding response (% of control), % at 10 µM; in the data active = binding response below about 16% or above about 210%; inactive = in between
MEKK2mut confirm – signal of MEK5 binding to mutant human MEKK2, retest | hit rate 2% among 5,900 | AID 1893 | percent response, % at 10 µM | shares compounds with MEKK3 PB1 HTS | bead flow cytometry, Alexa488-MEK5 binding to MEKK2 mutant; in the data active = percent response mostly above about 71%, no sharp cut-off; inactive = mostly below about 38%;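 note: higher means compound restores mutant binding toward wildtype level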
MEKK3 confirm – confirmation of inhibitors of MEK5 binding to human MEKK3; shares compounds with MEKK3 PB1 HTS; bead flow cytometry, Alexa488-MEK5 binding to MEKK3; hits give low values; binding response (% of control), % at 10 µM; hit rate 1.8% among 5,900;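 active = binding response below 72% of control, or above a set upper limit, though filed actives all read lower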;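 note: lower values mean stronger disruption of MEK5 binding to MEKK3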
Each line names hits and unclear results; the compound was inactive in the other large screens (follow-up assays come after a bar, where shown); [ ] = remark or other dose. A selection: hits, their analogues and other compounds. The true share with any hit is near 3.1%.

O=C(COC(=O)Cc1ccccc1F)Nc1ccc2c(c1)OCCO2	MEKK3 PB1 HTS 138 | MEKK2wt confirm inactive | MEKK2mut confirm inactive | MEKK3 confirm inactive
O=c1[nH]cccc1-c1nc2ccccc2n1Cc1cccc(F)c1	none
Cc1cccc([C@@H]2[C@@H]3C(=O)N(Cc4ccccc4)C(=O)[C@@H]3[C@]3(C)C(=O)N(c4ccc(C(F)(F)F)cc4)C(=O)N23)c1	none
O=c1[nH]c(SCc2nc3ccccc3c(=O)n2-c2ccccc2C(F)(F)F)nc2ccccc12	MEKK3 PB1 HTS 67[inhibitor] | MEKK2wt confirm inactive | MEKK2mut confirm inactive | MEKK3 confirm inactive
CC(=O)Nc1ccc(S(=O)(=O)NCc2ccc3[nH]c(C)cc3c2)cc1	MEKK2wt PB1 HTS 72[inhibitor], MEKK3 PB1 HTS 80[inhibitor] | MEKK2wt confirm inactive | MEKK2mut confirm inactive | MEKK3 confirm inactive
CC(C)(C)[C@@H]1COC(=O)[C@H](Cc2ccc(F)cc2)CC/C=C\C[C@H](CC(=O)N(CCO)Cc2ccccc2)C(=O)N1	none (no result: MEKK2 mut-MEK5, MEKK2wt PB1 HTS, MEKK3 PB1 HTS)
CC(C)C1COC(c2cccn2Cc2ccccc2Cl)=N1 (stereo unspecified)	none
COc1cc(OC)c2ccc(=O)oc2c1C(CCN1CCCC1)c1ccc2c(c1)OCO2 (stereo unspecified)	none
Cc1ccc(/C=N/n2nnnc2N)cc1[N+](=O)[O-]	MEKK3 PB1 HTS 128 | MEKK2wt confirm inactive | MEKK2mut confirm inactive | MEKK3 confirm inactive
COc1cc2c(cc1OC)CN(C(=O)CN1CCN(S(=O)(=O)c3ccc(C)c(C)c3)CC1)CC2	none
Fc1ccc(N2CCN(Cc3nnc(-c4ccccc4)o3)CC2)cc1	MEKK3 PB1 HTS 135 | MEKK2wt confirm inactive | MEKK2mut confirm inactive | MEKK3 confirm inactive
NS(=O)(=O)c1cccc(NC(=O)CCN2C(=O)C3CCCCC3C2=O)c1 (stereo unspecified)	none (no result: MEKK2 mut-MEK5, MEKK2wt PB1 HTS, MEKK3 PB1 HTS)
Fc1cc(NCc2ccccc2)nc(NCc2ccccc2)n1	none
N=c1c2c(-c3ccccc3)c(-c3ccccc3)n(Cc3ccccc3)c2ncn1CCCn1ccnc1	MEKK2wt PB1 HTS 146 | MEKK2wt confirm inactive | MEKK2mut confirm inactive | MEKK3 confirm inactive
CCN(CC)c1ccc(S(=O)(=O)N2CCOCC2)cc1NC(=O)COC(=O)/C=C/c1ccco1	none (no result: PREPL inhibitor, UBC13 inh, MEKK2 mut-MEK5, MEKK2wt PB1 HTS, MEKK3 PB1 HTS)
O=[N+]([O-])c1ccc2c(c1)C(N1CCOCC1)/C(=C/COc1ccc3ccccc3c1Br)O2 (stereo unspecified)	none
FC(F)(F)c1cccc(NC(=S)N(CCCN2CCCC2)Cc2cccn2Cc2ccc(Cl)cc2)c1	MEKK2wt PB1 HTS 243 | MEKK2wt confirm 259 | MEKK2mut confirm inactive | MEKK3 confirm inactive
Cc1sc(N)c(C(=O)c2ccccc2)c1C	none
Cc1ccc(C2=NC3(CCCCC3)NC2=S)cc1	none
CCc1ccccc1NC(=O)CSc1nc2n[nH]c(C)c2c(=N)n1-c1cccc(OC)c1	MEKK2wt PB1 HTS 140 | MEKK2wt confirm inactive | MEKK2mut confirm inactive | MEKK3 confirm inactive
O=S(=O)(NC(=S)NC1CCCCC1)c1cccs1	none
C=CCN=C(C)C1=C(O)C(C)OC1=O (stereo unspecified)	MEKK3 PB1 HTS 134 | MEKK2wt confirm inactive | MEKK2mut confirm inactive | MEKK3 confirm inactive
c1cnc2ccc3ncccc3c2c1	none
Cc1ccc(S(=O)(=O)/N=C2\C(=O)c3ccccc3C([O-])=C2n2cc[n+](CCC(C)C)c2)cc1	none
Cc1ccc(C(=O)C[n+]2ccc3ccccc3c2)cc1	none
CCC(C)[C@@H](N)C(=O)N/N=C/c1cccc2nccnc12 (stereo partly specified)	none
COc1ccc(CN2CCC(n3nccc3NC(=O)C3CCCC3)CC2)cc1	MEKK2wt PB1 HTS 144 | MEKK2wt confirm inactive | MEKK2mut confirm inactive | MEKK3 confirm inactive
CCOC(=O)Cc1c(C)nc2c(-c3ccc(Cl)cc3)c(C)nn2c1C	MEKK3 PB1 HTS 0.0[inhibitor] (no result: MEKK2wt PB1 HTS) | MEKK2wt confirm inactive | MEKK2mut confirm inactive | MEKK3 confirm inactive
COc1ccc(COC(=O)C2CCN(S(=O)(=O)c3ccc(OC)c(OC)c3)CC2)cc1	none (no result: MEKK2 mut-MEK5, MEKK2wt PB1 HTS, MEKK3 PB1 HTS)
CC(=O)ONC(=Nc1ccccc1)c1nonc1N	MEKK3 PB1 HTS 47[inhibitor] | MEKK2wt confirm inactive | MEKK2mut confirm inactive | MEKK3 confirm inactive
Cc1ccc(C(=O)N/N=c2\sc3ccccc3n2C)cc1	MEKK3 PB1 HTS 136 | MEKK2wt confirm inactive | MEKK2mut confirm inactive | MEKK3 confirm inactive
O=C(NNc1cccc(Cl)n1)Nc1ccc(F)cc1	none
CCOC(=O)C(NC(=O)c1ccccc1)(OCc1ccccc1)C(F)(F)F (stereo unspecified)	MEKK3 PB1 HTS 159 | MEKK2wt confirm inactive | MEKK2mut confirm inactive | MEKK3 confirm inactive
COc1ccc(CNC(=O)c2cccnc2)cc1	none
COc1cc(NC(=S)NCc2ccc(S(N)(=O)=O)cc2)c(OC)cc1Cl	MEKK3 PB1 HTS 59[inhibitor] | MEKK2wt confirm inactive | MEKK2mut confirm inactive | MEKK3 confirm inactive
C[C@@H](CN1C2=NC[C@H](C)N2C[C@H]1Cc1ccc(O)cc1)NC(=O)CCC1CCCCC1	none
O=C(c1cc(Br)c(Br)s1)N1CCc2ccccc2C1	none (no result: MEKK2 mut-MEK5, MEKK2wt PB1 HTS, MEKK3 PB1 HTS)
O=c1ccc(Cl)cn1Cc1ccccc1F	MEKK3 PB1 HTS 127 | MEKK2wt confirm inactive | MEKK2mut confirm inactive | MEKK3 confirm inactive
CCN(CC)C(=O)c1c([N+](=O)[O-])c(C(C)(C)C)nn1C	MEKK3 PB1 HTS 140 | MEKK2wt confirm inactive | MEKK2mut confirm inactive | MEKK3 confirm inactive
Cc1nc2scc(-c3ccccc3)c2c(=O)n1N=C1C=CC(=O)C=C1	none (no result: PREPL inhibitor)
CNC(=S)NCc1ccc(OC)cc1	MEKK3 PB1 HTS 55[inhibitor] | MEKK2wt confirm inactive | MEKK2mut confirm inactive | MEKK3 confirm inactive
COc1ccc(CCC(C)NCCc2ccc(Cl)cc2Cl)cc1 (stereo unspecified)	MEKK2wt PB1 HTS 152 | MEKK2wt confirm inactive | MEKK2mut confirm inactive | MEKK3 confirm inactive
CCOC(=O)c1cc(-c2ccccc2)sc1NC(=O)C(C)N1C(=O)c2ccccc2C1=O (stereo unspecified)	MEKK3 PB1 HTS 136 | MEKK2wt confirm inactive | MEKK2mut confirm inactive | MEKK3 confirm inactive
N#C/C(=C/c1cn(CC(=O)O)c2ccccc12)C(=O)Nc1ccccc1	MEKK2wt PB1 HTS 41[inhibitor] | MEKK2wt confirm inactive | MEKK2mut confirm inactive | MEKK3 confirm inactive
Cc1ccc(C2CC(=O)N(c3ccc(F)cc3)C3=C2C(=O)CCC3)cc1 (stereo unspecified)	MEKK3 PB1 HTS 123 | MEKK2wt confirm inactive | MEKK2mut confirm inactive | MEKK3 confirm inactive
O=C(CCC(=O)N1CCN(S(=O)(=O)c2ccccc2Cl)CC1)c1ccccc1	none (no result: PREPL inhibitor, MEKK2 mut-MEK5, MEKK2wt PB1 HTS, MEKK3 PB1 HTS)
